Source: PubChem BioAssay AID1863 (Southern Research Specialized Biocontainment Screening …, 2009)
In all, about 300,000 compounds went through this assay and about 480 (0.16%) were called active.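 The calls were made as follows: active = inhibition over 29.93%, a cutoff 3 SD above the screen mean, later confirmed by dose response; inconclusive = inhibition over 29.93% but no dose response follow-up; inactive = inhibition at most 29.93% or unconfirmed.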 These entries were drawn from the full list. Potency and affinity values are given separately.

assay: PhoP-dependent GFP reporter repression – Salmonella Typhimurium, primary screen (AID 1863);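 also: 0% = low Mg2+ inducing control and 100% = high Mg2+ repressing control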; conditions: S. Typhimurium PhoP-regulated promoter GFP reporter, 4 h; at 50 µM; hits give high values

Compound | inhibition
Cc1ccc(S(=O)(=O)N/N=C2\C(=O)C3(C)CCC2C3(C)C)cc1 (centres undefined) | 4.91% (inactive)
COc1ccc(NS(=O)(=O)c2ccc(NC(=S)NC(=O)c3cccnc3)cc2)nn1 | 10.7% (inactive)
COc1nccnc1NS(=O)(=O)c1ccc(NC(=S)NC(=O)c2cccnc2)cc1 | 36% (inactive)
NC(=O)c1ccc(NC(=O)COc2coc(CN3CCc4ccccc4C3)cc2=O)cc1 | 6.56% (inactive)
COc1cc(C(C[N+](=O)[O-])c2c(N)n(C)c(=O)n(C)c2=O)ccc1O (centres undefined) | -4.81% (inactive)
COc1ccccc1C(C[N+](=O)[O-])c1c(N)n(C)c(=O)n(C)c1=O (centres undefined) | 2.03% (inactive)
CC(C)OC(=O)CSc1nnc(CNc2cccc(Cl)c2)n1C | -3.82% (inactive)
CCSc1ccccc1C(=O)Nc1nc2ccccc2c(=O)[nH]1 | 2.88% (inactive)
COc1cc2cccc(OC)c(=O)c2c(O)c1OC | -3.95% (inactive)
COc1cc2cccc(OC)c(=O)c2c(OC)c1OC | -4.09% (inactive)
Cc1ccc(-c2nn(-c3ccccc3)cc2C(=O)NCC(c2cccs2)N2CCOCC2)cc1 (centres undefined) | -6.92% (inactive)
CC(C)CCOP(=O)(c1ccc(N(C)C)cc1)C(O)c1c(Cl)cccc1Cl (centres undefined) | -4.25% (inactive)
COc1ccc([N+](=O)[O-])cc1NC(=O)C(C)OC(=O)C1CC(=O)N(Cc2ccco2)C1 (centres undefined) | -5.1% (inactive)
COC(=O)c1ccc(N2C(=O)CC(N3CCOCC3)C2=O)cc1 (centres undefined) | 1.31% (inactive)
COc1ccc2c(c1)C(=NNC(=O)c1ccccn1)c1cc(OC)ccc1-2 | -4.06% (inactive)
O=C(NN=C1c2ccccc2-c2ccccc21)c1ccccn1 | 9.9% (inactive)
Cc1ccccc1CS(=O)(=O)c1ccc(C(=O)N2CCC(C)CC2)cc1[N+](=O)[O-] | 1.32% (inactive)
Cn1c2c(c(=O)n(C)c1=O)C(c1ccc(Br)cc1)Nc1ccccc1O2 (centres undefined) | -10.1% (inactive)
Cc1cc(C)n(C(C[N+](=O)[O-])c2ccc(Cl)cc2)n1 (centres undefined) | 16.6% (inactive)
Cc1ccc(C(C[N+](=O)[O-])n2nc(C)cc2C)cc1 (centres undefined) | 4.29% (inactive)
COc1ccc(-c2cc(C(=O)OCC(=O)NC(C)C)c3ccccc3n2)cc1 | 6.33% (inactive)
COCCN(C(=O)COC(=O)c1ccc2c(c1)OCCO2)c1c(N)n(Cc2ccccc2)c(=O)[nH]c1=O | 0.22% (inactive)
CCOC(=O)C1CCCN(C(=O)c2ccc(-c3ccc([N+](=O)[O-])cc3)o2)C1 (centres undefined) | 3.02% (inactive)
CSc1ncccc1C(=O)Nc1nc2ccc(Oc3ccccc3)cc2s1 | -15.8% (inactive)
